In the library only some 4% were active in any assay of this set; here they are far more common.
Mdm2-MdmX inh: inhibitors of human Mdm2/MdmX interaction; O15151+Q00987; AID 485346; 3% of 330,000 active; SaOS-2 split-luciferase Mdm2/MdmX complementation, luminescence; inhibition, % at 8 µM;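 active = inhibition of at least 50% at 8 µM in the primary screen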
Beta cell apopt: beta cell apoptosis inhibition; 0.8% of 300,000 active; INS-1E cytokine-induced death, ATP luminescence, 48 h; percent of positive-control rescue, neutral wells zero; protection from apoptosis, % (concentration not given with the values);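 active = Every replicate reaches about 75%, or at least half do and their mean reaches it too, limit read from the data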;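 note: higher means more ATP so stronger rescue from cytokine killing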
Gli-Sufu antag: antagonists of Gli-Sufu signaling; Sufu-KO-LIGHT fibroblasts, Gli luciferase reporter luminescence; inhibition, % at 5 µM; 0.74% of 340,000 active; AID 588413;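 active = inhibition above about 55%, limit read from the data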
Jurkat NFkB inh: lowers PMA/ionomycin-induced NF-kB signal in Jurkat cells; PMA/ionomycin-induced NF-kB luciferase reporter, luminescence; 0.53% of 330,000 active; inhibition, % at 4 µM; in the data active = inhibition above about 50%
697 NFkB inh: lowers PMA/ionomycin-induced NF-kB signal in 697 B cells | 697 B-cell NF-kB luciferase reporter, 16 h | inhibition, % at 4 µM | 0.33% of 330,000 active; in the data active = inhibition above about 35%
Mdm2 MdmX conf: confirmation of human Mdm2/MdmX interaction inhibitors; shares compounds with Mdm2-MdmX inh; Mdm2-MdmX binding, luminescent assay; inhibition, % at 8 µM; 55% of 10,000 active; in the data active = inhibition above about 40%
Full FLuc ctr: counter-screen for Mdm2/MdmX inhibitors: full-length luciferase; shares compounds with Mdm2-MdmX inh; inhibition, % at 8 µM; AID 504607; SaOS-2 full-length luciferase counterscreen, luminescence; 77% of 6,200 active;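 active = mean inhibition at 8 µM reaching about 37%, which flags the compound as non-specific, limit read from the data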;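 note: p53-null SaOS-2 cells with luciferase driven by a doxycycline-inducible promoter; compound on cells about two nights before reading with doxycycline added after day one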
Each line names hits and unclear results; the compound was inactive in the other large screens (follow-up assays come after a bar, where shown).

COc1cccc(-c2nnc3sc(C4CCCCC4)nn23)c1	Mdm2-MdmX inh 85 | Mdm2 MdmX conf 78 | Full FLuc ctr inactive
CCOc1cc2c3c(c1)C(C)=CC(C)(C)N3C(=O)C2=O	Mdm2-MdmX inh 68 | Mdm2 MdmX conf inactive | Full FLuc ctr 85
Cc1ccc2c(c1)N(CC(=O)NCC1CCCO1)C(=O)C(C(C)C)O2 (centres undefined)	none
COc1ccc(/C(N)=N/OC(=O)c2c(-c3ccccc3Cl)noc2C)cc1OC	Mdm2-MdmX inh 100.3 | Mdm2 MdmX conf 95.8 | Full FLuc ctr 95.8
O=C(Nc1ccccc1)c1ccccc1NS(=O)(=O)c1ccc(Cl)s1	Mdm2-MdmX inh 85 | Mdm2 MdmX conf 62 | Full FLuc ctr inactive
CCN1CCN(C(=O)c2ccc3c(c2)c(C)c(C)n3Cc2ccccc2)CC1	none
O=C(CCCN1C(=O)/C(=C\c2cccc(Br)c2)SC1=S)Nc1cccnc1	Mdm2-MdmX inh 100 | Mdm2 MdmX conf 86 | Full FLuc ctr inactive
CCS(=O)(=O)N1CCCC(C(=O)Oc2ccc(Br)cc2)C1 (centres undefined)	none
O=C(NC1CCCCC1)c1nn2c(C(F)(F)F)cc(-c3ccco3)nc2c1Br	none
COc1ccc(NC(=O)c2ccco2)cc1NC(=O)COc1ccccc1[N+](=O)[O-]	Mdm2-MdmX inh 78 | Mdm2 MdmX conf inactive
NCCCCCNC(=O)c1nc[nH]c1C(=O)NCC(=O)OCc1ccccc1	none
O=S(=O)(c1ccc(F)cc1)c1snnc1-c1ccccc1	none (no result: Mdm2-MdmX inh, Jurkat NFkB inh, 697 NFkB inh)
Cc1ccc(C(=O)N/C(=C\c2ccc(-c3cccc([N+](=O)[O-])c3)o2)C(=O)NCCCN2CCOCC2)cc1	Mdm2-MdmX inh 50.7 | Mdm2 MdmX conf inactive
CC1(C)CC(=O)C2=C(C1)NC1=C(C(=O)c3ccccc31)C2c1ccc(O)cc1 (centres undefined)	none
O=C(Nc1cccc(S(=O)(=O)NCc2ccco2)c1)c1cc(-c2ccccc2)nc2ccccc12	Mdm2-MdmX inh 52 | Mdm2 MdmX conf inactive
CCNc1nc(C)nc2c1cnn2C	none (no result: Mdm2-MdmX inh, Beta cell apopt, Jurkat NFkB inh, 697 NFkB inh)
CC(C)Cc1nc2oc3c(NCC4CCCO4)ncnc3c2c2c1CCC2 (centres undefined)	Mdm2-MdmX inh 53.1 (no result: Beta cell apopt) | Mdm2 MdmX conf 54.9 | Full FLuc ctr 75.2
CCN(CC)S(=O)(=O)c1cc(OC)ccc1N=Nc1ccc(O)c2ncccc12	Mdm2-MdmX inh 74, Beta cell apopt 94 | Mdm2 MdmX conf 73 | Full FLuc ctr inactive
O=C1C2C3C=CC(C3=C(c3ccccc3)c3ccccc3)C2C(=O)N1CCO (centres undefined)	none
O=C(CCNS(=O)(=O)c1ccc(OC(F)(F)F)cc1)Nc1cccc(S(=O)(=O)N2CCCC2)c1	none (no result: Mdm2-MdmX inh, Beta cell apopt, Jurkat NFkB inh, 697 NFkB inh)
CCCCCn1c(N)c(-c2nc3ccccc3s2)c2c([N+](=O)[O-])nn(CC)c(=O)c21	Mdm2-MdmX inh 92 | Mdm2 MdmX conf inactive
NC(=O)[C@H]1CC2(CC(c3cccc(NC(=O)CC(c4ccccc4)c4ccccc4)c3)=NO2)CN1C(=O)CC(c1ccccc1)c1ccccc1 (some centres undefined)	Mdm2-MdmX inh 67.5 | Mdm2 MdmX conf 51.8 | Full FLuc ctr 57.3
C=CCn1c(O)c(N=NC(=S)Nc2cccc(OC)c2)c2ccccc21	Mdm2-MdmX inh 58 | Mdm2 MdmX conf 40 | Full FLuc ctr 48
CCOC(=O)c1[nH]c(C)c(C(=O)N2CCc3ccccc32)c1C	Mdm2-MdmX inh 63.0 | Mdm2 MdmX conf 57.2 | Full FLuc ctr 81.8
CCOC(=O)N1CCN(S(=O)(=O)c2ccc(C(=O)NNc3nc4cc(C)cc(C)c4s3)cc2)CC1	Mdm2-MdmX inh 78.9, Beta cell apopt 83.6 | Mdm2 MdmX conf 46.4 | Full FLuc ctr 46.6
COc1ccccc1N1CCN(C(=O)c2sc3nc(C)nc(N4CCN(c5ccccn5)CC4)c3c2C)CC1	Mdm2-MdmX inh 75.8 | Mdm2 MdmX conf 71.0 | Full FLuc ctr 37.8
Cc1ccc(C(=O)NNC(=O)c2ccc(S(=O)(=O)N3CCCCC3)cc2)cc1	none
Cc1onc(-c2ccccc2)c1C(=O)OCC(=O)NC(=O)c1ccccc1	none
OC(CNCC1CCCO1)Cn1c2ccccc2c2ccccc21 (centres undefined)	none
O=C(Cc1c[nH]c2ccccc12)Nc1nnc(C2CC2)s1	Mdm2-MdmX inh 79 | Mdm2 MdmX conf 65 | Full FLuc ctr 84
COc1cc(-c2cc(C(=O)Nc3cccc(C(C)=O)c3)c3ccccc3n2)cc(OC)c1OC	Mdm2-MdmX inh 61 (no result: Beta cell apopt) | Mdm2 MdmX conf inactive | Full FLuc ctr 82
Cc1ccc(-c2cc(C(=O)NCCCN3CCOCC3)c3ccc(Cl)c(C)c3n2)cc1	Mdm2-MdmX inh 50.5 | Mdm2 MdmX conf 41.7 | Full FLuc ctr 75.0
CCOC(=O)CSc1nc2c(c(=O)[nH]1)C(C)(CC)Cc1ccccc1-2 (centres undefined)	Mdm2-MdmX inh 57, Beta cell apopt inconclusive | Mdm2 MdmX conf 53 | Full FLuc ctr 54
COc1ccc2c(c1)-c1c(ssc1=S)C(C)(C)N2S(=O)(=O)c1ccc(C)cc1	Mdm2-MdmX inh 58 | Mdm2 MdmX conf 46 | Full FLuc ctr 61
CCN1CCN(Cc2ccc(NC(=O)c3cc(NC(=O)N4CCNC4=O)cc(OC)c3)cc2C(F)(F)F)CC1	Mdm2-MdmX inh 76 | Mdm2 MdmX conf 50 | Full FLuc ctr 68
Brc1ccc2[nH]c3c(N4CCc5ccccc5C4)ncnc3c2c1	Mdm2-MdmX inh 69, Gli-Sufu antag 72 | Mdm2 MdmX conf inactive
Cc1cc(/C=C(\C#N)C(=O)NCc2cccs2)c(C)[nH]1	none
CCOC(=O)C(C)N1C(=O)S/C(=C/c2ccc3c(c2)n(C)c(=O)n3C)C1=O (centres undefined)	Mdm2-MdmX inh 51 | Mdm2 MdmX conf inactive
COc1ccccc1/C=C/C=C1\Oc2c(ccc(O)c2CN(C)C)C1=O	Mdm2-MdmX inh 61 | Mdm2 MdmX conf 43 | Full FLuc ctr 44
COc1ccc(C(=O)/C=C2/C(=O)Nc3ccccc32)cc1OC	none
c1ccc2c(c1)nc1n2CCN1CCN1CCCC1	none
CC1(C)CC(NS(=O)(=O)c2ccc(Cl)cc2)CC(C)(C)N1	none
CC(C)CNc1ncnc2[nH]ncc12	none (no result: Mdm2-MdmX inh, Beta cell apopt, Jurkat NFkB inh, 697 NFkB inh)
CC(C)COc1cccc(C(=O)Nc2ccc(S(=O)(=O)N3CCOCC3)cc2)c1	none
Cc1cccc2c(C(=O)N3CCCCC3)cc(-c3ccccc3)nc12	none
CCCC(C)C(=O)Nc1nc(C)c(-c2csc(Nc3ccccc3OC)n2)s1 (centres undefined)	none
Cn1nccc1C(=O)NC1CCCc2c1cnn2-c1cc(F)cc(F)c1 (centres undefined)	none
CCc1cc2cc(C(=O)Nc3ccc(F)cc3)sc2s1	none
Cc1cccc(C)c1NC(=O)C(=O)NCC1CCCN1S(=O)(=O)c1cccs1 (centres undefined)	none
COC(=O)[C@H](NCc1ccc(OC)c(B(O)O)c1)C(C)C	none (no result: Mdm2-MdmX inh, Beta cell apopt, Jurkat NFkB inh, 697 NFkB inh)
Cc1c(Cl)sn(-c2ccc(Cl)cc2)c1=O	Mdm2-MdmX inh 96 (no result: Beta cell apopt) | Mdm2 MdmX conf 99 | Full FLuc ctr 52
CC1CCc2cc(F)ccc2N1C(=O)CSc1nnc2c(n1)[nH]c1ccc(F)cc12 (centres undefined)	Mdm2-MdmX inh 84 | Mdm2 MdmX conf inactive
COC(=O)c1ccc(COc2ccccc2/C=N/NS(=O)(=O)c2ccccc2)cc1	Mdm2-MdmX inh 52 | Mdm2 MdmX conf 52 | Full FLuc ctr 115
CCN(CC(=O)Nc1c(F)cccc1F)C(=O)c1cc([N+](=O)[O-])ccc1N1CCOCC1	none
O=C(N/N=C/c1cc(Br)cc([N+](=O)[O-])c1O)c1ccc(NC(=O)c2ccc(F)cc2)cc1	Mdm2-MdmX inh 56 | Mdm2 MdmX conf inactive | Full FLuc ctr 60

Source: PubChem BioAssay (several laboratories)
